MBNL1 CUG block – blocks human MBNL1 binding to CUG repeat RNA | TR-FRET MBNL1-His/biotin-(CUG)12 binding, 665/545 ratio | Potency, µM (doses to about 57.5 µM), for the others: at the highest dose activity change, negative = inhibition, hits mostly inhibitors | 280,000 compounds, 0.036% hits | AID 2675; active = well fitted inhibition curve with a large enough effect in the signal ratio, with a control signal flat, not every such curve was filed as active; inconclusive = small, poorly fitted or top-dose-only effect, or effect the other way, or a change in a side signal; inactive = no such curve, though single readings can be large or run the other way; the % refers to the signal ratio; also: potency is read from the fitted curve at half-maximal effect; % is scaled to controls: 0 for no effect and ±100 for the full control effect
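TR-FRET between His-tagged MBNL1 and biotin-(CUG)12 RNA, detected with Tb anti-His antibody (0.055 ng/ul) and streptavidin-XL665 (5 nM), 60 min at room temperature. Compounds titrated 92 nM to 58 uM; 665/545 nm ratio normalized to buffer and complex controls.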
CBFb-RUNX1 inh – inhibitors of human CBF-beta and RUNX1 interaction; AlphaScreen CBFb-His/RUNX1-biotin binding, biochemical; Q01196+Q13951; Potency, µM (titrated, usually from 59.8 µM), without a hit: at the highest dose activity, negative = inhibition, usual class: inhibitors; AID 1477; 230,000 tested, under 10 active; also: % of control where 0% means no effect
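Inhibition was taken as any reduction in AlphaScreen signal from the CBF-beta–RUNX1 pair (His and biotin tags, 30 nM each), measured after compound (15 min) and bead (90 min) incubations at room temperature.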
CtBP-E1A inh – blocks the CtBP interaction with E1A; AlphaScreen GST-E1A/His-CtBP binding, 1536-well; active compounds read low; activity change, % (no concentration beside the values); 340,000 compounds, 0.49% hits; in the data active = activity change below about -65%; inconclusive = mostly about -30% to -63%; also: % is scaled to controls: 0 for no effect and ±100 for the full control effect
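AlphaScreen with 125 nM GST-E1A and 125 nM His-CtBP (5X stocks) in Tris pH 8.0, 300 mM NaCl, BSA, Tween 20, TCEP. Compounds preincubated 2 h at 37 deg C, then glutathione donor/nickel acceptor beads added for 1 h at 37 deg C in dark.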
RORgamma inh – blocks mouse ROR gamma transcriptional activity. P51450. AID 2551. Potency, µM (series often up to 53.6 µM), for the others: at the top dose activity change, negative = inhibition, usual class: inhibitors. 310,000 compounds, 5.4% hits. Drosophila S2 Gal4-RORgamma UAS-luciferase reporter, 20 h; also: potency is read from the fitted curve at half-maximal effect; % is scaled to controls: 0 for no effect and ±100 for the full control effect; nearly all actives have a fitted effect of over 60% in size
Target sequence (P51450 whole entry, looked up, the tested form may be a part): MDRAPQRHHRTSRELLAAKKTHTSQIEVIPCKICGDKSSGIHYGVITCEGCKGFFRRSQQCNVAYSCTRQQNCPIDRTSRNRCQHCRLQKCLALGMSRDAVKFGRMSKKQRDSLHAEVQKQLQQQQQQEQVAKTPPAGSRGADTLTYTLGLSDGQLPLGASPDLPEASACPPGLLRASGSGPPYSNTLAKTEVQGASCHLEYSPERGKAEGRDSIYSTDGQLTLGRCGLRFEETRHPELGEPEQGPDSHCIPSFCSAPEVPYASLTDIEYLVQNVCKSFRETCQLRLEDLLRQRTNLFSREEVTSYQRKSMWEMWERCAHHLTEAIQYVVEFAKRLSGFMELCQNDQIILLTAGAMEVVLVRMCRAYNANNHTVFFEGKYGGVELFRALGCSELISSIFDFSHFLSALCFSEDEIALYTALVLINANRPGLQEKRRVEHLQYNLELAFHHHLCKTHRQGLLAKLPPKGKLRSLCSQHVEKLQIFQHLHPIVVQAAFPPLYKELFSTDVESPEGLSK
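ROR gamma transcriptional activity was tracked as Gal4-UAS luciferase output in stably transfected Drosophila Schneider cells, with compound added 1 hr before 700 uM copper sulfate induction and a 20 hr ambient-temperature incubation.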
Six1-Eya2 inh – blocks human Six1 binding to Eya2. 360,000 compounds, 0.56% hits. activity change, % (concentration not given with the values). AlphaScreen GST-Six1/His-Eya2 binding, biochemical; active compounds read low. AID 651725; in the data active = activity change below about -65%; inconclusive = mostly about -30% to -63%; also: % is scaled to controls: 0 for no effect and ±100 for the full control effect
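GST-Six1 + His-Eya2 (5X stock: 250/500 nM); Tris pH 8.0, 300 mM NaCl, 0.05% BSA, 0.02% Tween 20; GSH donor/Ni acceptor beads; 1 h 37 °C dark; AlphaScreen readout.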
VP16 counter – Gal4-VP16 reporter inhibition counter-screen | Drosophila S2 Gal4-VP16 UAS-luciferase, luminescence, 20 h | Potency, µM (titrated, usually from 53.6 µM), for the others: at the highest dose activity, negative = inhibition, hits mostly inhibitors | 310,000 compounds, 3.5% hits | AID 2546;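 also: Gal4-VP16 expression switched on by copper sulfate through the metallothionein promoter; potency is read from the fitted curve at half-maximal effect; % is scaled to controls: 0 for no effect and ±100 for the full control effect; nearly all actives have a fitted effect of over 50% in size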
Active calls of the source: *; ? = inconclusive; . = no result given; ! = repeats disagree; [ ] = remark or other dose. Most compounds without a hit are left out; they make up all but 5.5% or so of the library. Unless noted, calls follow the shape of the dose curve; as a rule, active = well fitted curve in the direction sought with a large enough effect; inconclusive = small, poorly fitted or top-dose-only effect, or another doubt; inactive = no such curve, though single readings can be large; an effect the other way counts as inactive or inconclusive.

SMILES | MBNL1 CUG block | CBFb-RUNX1 inh | CtBP-E1A inh | RORgamma inh | Six1-Eya2 inh | VP16 counter
COc1cccc(/C=N/NC(=O)CNC(=O)COc2cccc(C)c2)c1O | -2% | -6% | . | 0.28µM* | -73* | 2.2µM*
COc1ccc(CNC(=O)C/C(C)=N/NC(=O)COc2cccc(C)c2)cc1 | -2% | -1% | 4 | 11% | 5 | -5%
O=C(N/N=C\c1ccccc1)c1sccc1-n1cccc1 | 18% | 2% | -2 | ? | -17 | -9%
COc1ccccc1N1CCN(C(=O)Cn2c(=O)oc3cc(S(=O)(=O)N4CCCC4)ccc32)CC1 | -7% | . | 23 | 36% | 10 | -9%
Cc1ccc(C(=O)NNC(=S)NC(=O)c2ccco2)cc1 | -4% | -17% | -4 | -5% | 0 | -15%
COC(=O)CC1c2ccccc2C=C(/C=C/c2ccc3c(c2)OCO3)N1C(=O)OC (configuration not stated) | . | -4%[13.1 µM] | . | . | . | .
CCc1nn(CCCC(=O)NCc2cc(Br)ccc2OC)c(=O)c2cc3occc3n12 | 1% | . | -17 | 10% | -20 | -17%
CCCn1nnc(NC(=S)NC(=O)c2ccccc2OC)n1 | . | . | . | . | 1 | .
CC(=O)Nc1ccc(NC(=O)C(C)OC(=O)C2CCN(S(=O)(=O)c3ccc4c(c3)OCCO4)CC2)cc1 (configuration not stated) | . | . | -6 | . | -10 | .
COc1ccc(C2CC(O)(c3ccccc3)Oc3cc(OC)cc(OC)c32)cc1 (configuration not stated) | -3% | -2% | -9 | ? | -6 | 1%
CC(C)CC(N)c1csc(Nc2ccc(S(C)(=O)=O)cc2)n1 (configuration not stated) | . | . | 0 | . | 10 | .
CO[C@]1(NC(=O)C(C(=O)O)c2ccc(O)cc2)C(=O)N2C(C(=O)O)=C(CSc3nnnn3C)COC21 (some centres not stated) | . | 6% | . | 8% | . | 7%
COCC(=O)N(CCc1ccc(OC)cc1)Cc1nc2ccccc2c(=O)[nH]1 | -1% | 1% | 5 | 5µM* | 0 | 7.1µM*
O=C(CSc1ccccc1)Nc1nnc(COc2ccc(Cl)cc2)s1 | -4% | -9% | -1 | 11µM* | 2 | ?
O=C(OC1CCOC1=O)c1ccc(CO)cc1 (configuration not stated) | 1% | . | -1 | -4% | 0 | 7%
COc1ccc(CN(C)C(=O)[C@H]2O[C@@H](n3ccc(=O)[nH]c3=O)[C@H](O)[C@@H]2O)cc1OC | . | . | -9 | . | 14 | .
O=C(NC(c1ccc(Cl)cc1)c1cnccn1)C1CCN(Cc2cccc(C(F)(F)F)c2)CC1 (configuration not stated) | . | . | -2 | . | -9 | .
COc1ccc(-c2nn(-c3ccccc3)cc2C(=O)Nc2nccs2)cc1 | -1% | 1% | -2 | 7.1µM* | -3 | 11µM*
Cc1ccc2nc3ccc(N4CCCC4)nn3c(=O)c2c1 | ? | 7% | -8 | -35% | -8 | -16%
CC1(C(=O)Nc2ccc(Cl)cc2)Cc2c(-c3ccc(C(N)=O)cc3)ccnc2O1 (configuration not stated) | . | . | 4 | . | -4 | .
Cc1ccc(NC(=S)N/N=C/c2c(C)nn(-c3ccccc3)c2N2CCCC2)cc1 | -26% | 0% | -5 | ? | -7 | 0.1µM*
S=C1NCN(C2CCCCC2)CN1c1ccccc1 | . | 8% | . | 22µM* | -8 | ?
C=CC[n+]1c(/C=C2\C=Cc3cc(C)ccc3N2CC)ccc2ccccc21 | . | -27% | . | ? | ? | 3.2µM*
CCN(CC)S(=O)(=O)c1ccc(C(=O)Nc2ccc(Cc3ccncc3)cc2)cc1 | -5% | 0% | -2 | 5.6µM* | 0 | 3.5µM*
Cn1cccc1-c1cc(C(=O)N/N=C/c2cc(Br)ccc2O)[nH]n1 | 38% | . | -87* | 7.1µM* | -83* | 10µM*
SMILES | MBNL1 CUG block | CBFb-RUNX1 inh | CtBP-E1A inh | RORgamma inh | Six1-Eya2 inh | VP16 counter
COc1ccc(/C=C/C(=O)NC(=S)NNC(=O)c2cccs2)cc1 | 2% | ? | -10 | 2µM* | -8 | 22µM*
COc1ccc(-c2nnc(NC(=O)c3ccc([N+](=O)[O-])o3)o2)c(OC)c1 | 25% | . | 10 | 7.1µM* | -8 | 6.3µM*
CC1CCN(CCCn2c(=S)[nH]c3c(sc4ccccc43)c2=O)CC1 | 7% | 15% | 3 | 11µM* | -25 | -24%
S=C1NCCc2ccc(Cl)cc2C1c1ccccc1 (configuration not stated) | -4% | -11% | -24 | 1.3µM* | -23 | 2.5µM*
c1ccc(-c2ccc(-c3nccc4ccccc34)[nH]2)cc1 | 12% | ? | . | 5µM* | . | 10µM*
COc1ccc(S(=O)(=O)n2oc(=O)cc2-c2ccccc2)cc1OC | 5% | -5% | ? | 0% | -95* | -6%
CCc1ccccc1Nc1nc(N)nc(COC(=O)c2c(C)noc2C)n1 | . | . | 0 | . | 1 | .
O=S1(=O)N=C(N/N=C/c2cccs2)c2ccccc21 | ? | . | ? | 0.89µM* | ? | 0.5µM*
O=C(Nc1nnc(-c2cccs2)o1)c1ccc(S(=O)(=O)N2CCOCC2)cc1 | 1% | ? | -15 | 0.71µM* | -11 | 1.6µM*
Cc1ccccc1OCCCc1c(C)n[nH]c1C | 1% | 2% | -11 | 7.1µM* | -7 | 4%
CCCn1c(SCC(=O)NC2CCCC2)nnc1-c1ccccn1 | 5% | 11% | 0 | 1% | 5 | -11%
Cc1ccc(S(=O)(=O)c2cc3c(=O)n4ccccc4nc3n(Cc3ccco3)c2=N)cc1C | 9% | 1% | 1 | ? | 3 | 18µM*
O=[N+]([O-])c1ccc2[nH]c(O)c(N=NC(=S)Nc3cccnc3)c2c1 | ? | -16% | -88* | 0% | -80* | -1%
C[C@@H](NC(=O)c1ncn2c1C(=O)NC[C@@H]2C)c1ccccc1 | . | . | -12 | . | -17 | .
CC1CCCCC12NC(=O)N(CC(=O)Nc1ccccc1F)C2=O (configuration not stated) | . | . | -1 | . | 4 | .
CC[C@H](C)[C@H](NC(=O)[C@@H](NC(=O)[C@@H](NC(=O)[C@H](CCC(=O)O)NC(=O)[C@H](CCC(=O)O)NC(=O)[C@H](CCC(=O)O)NC(=O)[C@H](C)NC(=O)[C@@H](N)CC(C)C)C(C)C)C(C)C)C(=O)N[C@@H](CCCNC(=N)N)C(=O)N[C@@H](CO)C(=O)N[C@@H](C)C(=O)N[C@@H](CC(N)=O)C(=O)N[C@@H](Cc1ccccc1)C(=O)N[C@H](C(=O)N[C@@H](CC(=O)O)C(=O)N[C@@H](CC(N)=O)C(=O)O)[C@@H](C)O | . | 2% | . | -11% | . | 0%
Cc1cccc(NC(=S)N2CCN(c3ccccn3)CC2)c1 | -5% | . | . | ? | 3 | ?
O=C(N/N=C1/CCSC1)c1cccc([N+](=O)[O-])c1 | . | -3% | 2 | ? | -4 | 20µM*
